This is a sample that favours compounds with a hit; in the whole collection about 14% have one here.
CRE-bla Fsk = Cell signaling CRE-BLA (Fsk stim); CHO CRE-bla reporter (cAMP response element driving beta-lactamase), forskolin EC10, beta-lactamase ratio; Potency, µM (top dose mostly 38.2 µM), for the others: at the top dose activity change, negative = inhibition, usual class: activators; 71,000 tested, 2.5% active; active means well fitted activation curve with a large enough effect in the signal ratio, with a control signal flat, not every such curve was filed as active; inconclusive means small, poorly fitted or top-dose-only effect, or effect the other way, or a change in a side signal; the % refers to the signal ratio; further: potency means the concentration at half of the fitted maximal effect; % of control where 0% means no effect
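Using CellSensor CRE-bla CHO cells in Opti-MEM with 0.5% dialyzed FBS, compounds were titrated with EC10 NKH 477 for 3 h at 37 °C. CCF4 ratio (460/530 nm) gave %Activity; AC50 derived.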
HSD17B inhib = qHTS Assay for Inhibitors of HSD17B4, hydroxysteroid (17-beta) dehydrogenase 4 | 75,000 tested, 7.6% active | AID 893, 2007 | Potency, µM (top dose mostly 57.1 µM), for inactives: at the highest dose activity change, negative = inhibition, hits mostly inhibitors | 3-hydroxyacyl-CoA dehydrogenase type-2 (Homo sapiens), Q99714 | recombinant HSD17B10, NADH fluorescence kinetic;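 further: the protocol describes HADH2 (HSD17B10) and not the HSD17B4 of the title; potency means the concentration at half of the fitted maximal effect; on the % scale 0 is the no-effect control and ±100 the full control effect; nearly all actives have a fitted effect of over 70% in size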
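20 nM HADH2, pH 9.0 Tris/Tween; cpd preinc 15 min RT; start w/ 1 mM NAD+ + 90 uM b-hydroxybutyryl-CoA; kinetic fluor ex360/em450 q30s x 4 min; delta last-first.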
A350 autofl = qHTS Assay for Spectroscopic Profiling in A350 Spectral Region; Compound autofluorescence, 340/450 nm, Alexa 350 dye-equivalents; stronger effect = higher value; 59,000 tested, 11% active; AID 590, 2007; max dye-equivalent concentration, M; in the data active means max dye-equivalent concentration above about 10 nM; inconclusive means mostly about 1.1 nM to 9.6 nM
4MU fluor = qHTS Assay for Spectroscopic Profiling in 4-MU Spectral Region | compound autofluorescence, 340/450 nm, 4-MU equivalents; stronger effect = higher value | 59,000 tested, 11% active | max dye-equivalent concentration, M | AID 589, 2007; in the data active means max dye-equivalent concentration above about 10 nM; inconclusive means mostly about 1.1 nM to 9.6 nM
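Compounds in 100 mM Tris, pH 8.0, incubated 15 min at room temperature, then fluorescence read at 340 nm excitation/450 nm emission. Signal converted to 4-MU dye-equivalent concentration using an on-plate six-point 4-MU standard curve.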
AID923 = qHTS Assay for Allosteric/Competitive Inhibitors of Caspase-1: Spectroscopic Profiling in AFC Spectral Region | compound fluorescence, AFC spectral region (405/520 nm) | Potency, µM (top dose mostly 57.5 µM), inactives show top-dose fluorescence increase, actives largely listed as activators | 75,000 tested, 1.1% active | AID 923, 2007; further: potency means the concentration at half of the fitted maximal effect; 0% is about no effect
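Titrations up to 57 uM read every 20 sec for 3 min (405/520 nm) with 50 nM caspase 1 and 5 uM Ac-WEHD-AFC, pH 7.5 HEPES buffer. Fluorescence-vs-time intercept gave baseline, scaled against on-plate AFC standard.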
HADH2 inhib = qHTS Assay for Inhibitors of HADH2 (Hydroxyacyl-Coenzyme A Dehydrogenase, Type II); 3-hydroxyacyl-CoA dehydrogenase type-2 (Homo sapiens), Q99714; 73,000 tested, 3.4% active; Potency, µM (titrated, usually from 57.1 µM), inactives show at the highest dose activity change, negative = inhibition, actives largely listed as inhibitors; recombinant HADH2, NADH fluorescence, beta-hydroxybutyryl-CoA; further: potency means the concentration at half of the fitted maximal effect; on the % scale 0 is the no-effect control and ±100 the full control effect; nearly all actives have a fitted effect of over 60% in size
Target sequence (Q99714 whole entry, looked up, one chain of several): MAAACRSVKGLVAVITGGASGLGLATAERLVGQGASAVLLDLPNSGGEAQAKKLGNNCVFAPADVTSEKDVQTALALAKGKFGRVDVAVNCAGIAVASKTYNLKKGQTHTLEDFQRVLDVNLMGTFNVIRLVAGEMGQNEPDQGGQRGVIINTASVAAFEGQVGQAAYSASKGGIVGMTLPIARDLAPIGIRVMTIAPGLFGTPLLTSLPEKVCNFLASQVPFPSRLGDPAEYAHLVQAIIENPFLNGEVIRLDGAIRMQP
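Buffer 100 mM Tris-HCl pH 9.0/0.01% Tween-20; HADH2 20 nM; NAD+ 1 mM; beta-hydroxybutyryl-CoA 90 uM (all final). 15 min cpd preincubation, RT.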
Numbers without * were called inactive; [ ] = remark or other dose. Unless noted, the call rests on the fitted dose curve; in most records, active means well fitted curve in the direction sought with a large enough effect; inconclusive means small, poorly fitted or top-dose-only effect, or another doubt; inactive means no such curve, though single readings can be large; an effect the other way counts as inactive or inconclusive.

What do the screens show for `COc1cc([C@H]2c3cc4c(cc3[C@@H](O)[C@@H]3COC(=O)[C@H]23)OCO4)cc(OC)c1OC`?
CRE-bla Fsk: 0.013µM*; HSD17B inhib: 1%[25.6 µM]; A350 autofl: inconclusive; 4MU fluor: inactive; AID923: 6%[25.7 µM]; HADH2 inhib: 1%[25.6 µM]

How did O=C1OC(C2=CCCCC2)=NC12CC2 do in these assays?
HSD17B inhib: 12%[11.4 µM]; AID923: 1%[11.5 µM]; HADH2 inhib: 24%[11.4 µM]

How did CCOc1ccc2c(c1)C(C)=CC(C)(C)N2 do in these assays?
CRE-bla Fsk: inconclusive; HSD17B inhib: 32µM*; A350 autofl: 5.5e-07M*; 4MU fluor: 6.2e-07M*; AID923: 5%; HADH2 inhib: 20µM*

Results for O=C(Nc1cccc(F)c1)c1ccc2c(c1)OCO2 ?
CRE-bla Fsk: -1%; HSD17B inhib: 15%; A350 autofl: inactive; 4MU fluor: inactive; AID923: -2%; HADH2 inhib: 13%

What do the screens show for `Cc1ccc(C(C)C)n1C(=O)OC(C)(C)C`?
HSD17B inhib: 1%[11.4 µM]; AID923: -1%[11.5 µM]; HADH2 inhib: -5%[11.4 µM]

Results for CCCCCCNc1cc2n(c(=O)n1)CCc1cc(OC)c(OC)cc1-2 ?
CRE-bla Fsk: 2µM*; HSD17B inhib: 20µM*; A350 autofl: 1e-07M*; 4MU fluor: 8.4e-08M*; AID923: 1%; HADH2 inhib: inconclusive

Results for COCCNC(=O)c1cc(-c2cccs2)on1 ?
CRE-bla Fsk: 12%; HSD17B inhib: 4%; AID923: -4%; HADH2 inhib: -8%

How did COc1ccc(C(=O)N2CCC3(CCCN(C(=O)Nc4cccc(C#N)c4)C3)CC2)cc1 do in these assays?
CRE-bla Fsk: -12%; HSD17B inhib: -4%; A350 autofl: inactive; 4MU fluor: inactive; AID923: 0%; HADH2 inhib: 4%

Results for Cc1cc(C)nc(Sc2nc(C)nc3c2oc2ccccc23)n1 ?
CRE-bla Fsk: 2%; HSD17B inhib: -6%; A350 autofl: inconclusive; 4MU fluor: inactive; AID923: 0%; HADH2 inhib: -7%

What do the screens show for `COc1ccc(NC(=O)N(Cc2cc3cc(OC)ccc3[nH]c2=O)CC2CCCO2)cc1` (configuration not stated)?
CRE-bla Fsk: 15%; HSD17B inhib: 32µM*; A350 autofl: 5.4e-08M*; 4MU fluor: 5.4e-08M*; AID923: 0%; HADH2 inhib: 9%

Results for Cc1cc(=O)oc2c(C)c(OCC(=O)N(C)C)ccc12 ?
CRE-bla Fsk: 14%; HSD17B inhib: 32µM*; A350 autofl: inconclusive; 4MU fluor: inconclusive; AID923: -1%; HADH2 inhib: 32µM*

How did CC[C@@]12CCCN3CCc4c(n(c5ccccc45)[C@](O)(C(=O)OC)C1)C32 (some centres not stated) do in these assays?
HSD17B inhib: 9%; AID923: -4%

How did Cc1cccc(CNc2cc(-c3cccnc3)ncn2)c1 do in these assays?
CRE-bla Fsk: inconclusive; HSD17B inhib: 32µM*; A350 autofl: inactive; 4MU fluor: inactive; AID923: -2%; HADH2 inhib: 32µM*

How did O=C(Nc1ccccc1)N1CCC2(CCNCC2)CC1 do in these assays?
CRE-bla Fsk: -8%; HSD17B inhib: 6%; A350 autofl: inactive; 4MU fluor: inactive; AID923: 5%; HADH2 inhib: 3%

How did CN(C)c1ccc(-c2cc(-n3ccnc3)ncn2)cc1 do in these assays?
CRE-bla Fsk: 10µM*; HSD17B inhib: 25µM*; A350 autofl: 2.1e-08M*; 4MU fluor: 1.9e-08M*; AID923: 16%; HADH2 inhib: 20µM*

Compound activity: PubChem, National Center for Advancing Translational Sciences (NCATS)
